This is a sample that favours compounds with a hit; in the whole collection about 4.2% have one here.
hgDAF12 agonist = hgDAF-12 agonism, primary luciferase screen; HEK293 GAL4-hgDAF12 UAS-luciferase reporter, agonist luminescence; normalized to butyrate control; hit rate 1.8% among 370,000; activation, % at 6.8 µM;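 active means activation above a cutoff set at the mean of all screened compounds plus 3 SD, cut at about 10% in these data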
DAX1 inh = DAX1 (NR0B1) inhibition, primary screen | AID 652010 | inhibition, % at 6.8 µM | HEK293T StAR-luciferase reporter, SF-1/DAX-1 repression relief | hit rate 1.1% among 370,000;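 active means inhibition above the mean over all tested compounds plus 3 SD, cut at about 3.6% in these data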;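 further: higher inhibition means more luminescence from relief of DAX-1 repression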
esBAF inh = SWI/SNF esBAF complex inhibition; mouse ES cells, Bmi1-luciferase knock-in reporter, 24 h; 100% = twice the neutral-well signal; hit rate 2% among 350,000; reporter increase, % at 12.5 µM; AID 602393; in the data active means activation above about 40%; inconclusive means no clear call, values can overlap the other calls;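 further: a rise in the Bmi1 reporter signal indicates esBAF inhibition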
hcDAF12 agonist = H. contortus DAF-12 activation, primary screen; hit rate 1.4% among 370,000; HEK293 hcDAF-12 lit1-tk-luc reporter, luminescence; 0% DMSO, 100% Δ7-dafachronic acid; AID 652067; activation, % at 6.8 µM;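 active means activation above the mean of all tested compounds plus 3 SD, cut at about 5.5% in these data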
ssDAF12 agonist = S. stercoralis DAF-12 activation, primary screen; HEK293 ssDAF-12/GRIP1 lit1-tk-luc reporter, luminescence; % of 3 µM dafachronic acid response; activation, % at 6.8 µM; hit rate 1% among 370,000;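 active means activation above the mean over all tested compounds plus 3 SD, cut at about 0.9% in these data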
Wnt act = Wnt/beta-catenin pathway activation; Wnt/beta-catenin reporter cell assay, activator, plate reader; activation, % at 9.35 µM; hit rate 1.2% among 300,000; AID 743398; in the data active means activation above about 30%, passing the limit was not always enough; inconclusive means no clear call, values can overlap the other calls
Large screens that a line does not name were inactive.

COc1ccc(/C=N/NC(=O)c2ccoc2C)cc1COc1ccc(Cl)cc1	ssDAF12 agonist 1.3
N#C/C(=C1/CCCCCN1)c1nc2ccccc2s1	esBAF inh 57 (no result: Wnt act)
CCc1c(C(=O)Nc2ccc(OC)cc2)[nH]c(C)c1C(C)=O	none
CC(=O)c1c(C)[nH]c(C(=O)OCC(=O)NCc2cccs2)c1C	esBAF inh 55
CCCCc1noc2c1/C(=N\O)CC(c1ccccc1)C2 (stereo not given)	esBAF inh 59
O=C1C=CC(=Nc2ccc3c(c2)Cc2cc(F)ccc2-3)O1	hgDAF12 agonist 13
CC(C)(C)c1ccc(/C=C/C(=O)N2CCOCC2)cc1	none (no result: esBAF inh)
O=C(NCCC1=CCCCC1)c1ccc(F)c(S(=O)(=O)N2CCOCC2)c1	none (no result: esBAF inh, Wnt act)
COc1ccc(C(=O)/C=C/c2ccccc2OC)c(OC(=O)c2ccc([N+](=O)[O-])cc2)c1	Wnt act 38 (no result: esBAF inh)
C/C(=N\Nc1nc(C)cc(-c2ccccc2)n1)c1ccccc1	esBAF inh 63
CCc1c(C(=O)Nc2ccc(C)c(C)c2)[nH]c(C)c1C(C)=O	esBAF inh 71
O=C(NC(=S)NCc1nc2ccccc2[nH]1)c1ccc(F)cc1	hgDAF12 agonist 10 (no result: esBAF inh)
c1ccc(-c2cc3ccccc3cn2)cc1	esBAF inh 62, hcDAF12 agonist 6.2, Wnt act 48
CO[C@@H]1CN(C)C(=O)c2cc(NC(=O)c3ccc(F)cc3)ccc2OC[C@@H](C)N(C(=O)CN(C)C)C[C@H]1C	none (no result: hgDAF12 agonist, DAX1 inh, hcDAF12 agonist, ssDAF12 agonist, Wnt act)
Cc1noc(C)c1NC(=O)Nc1cccc2c1O[C@@H](CN(C)Cc1ccc(-c3ccccc3)cc1)[C@@H](C)CN([C@@H](C)CO)C2=O	none (no result: hgDAF12 agonist, DAX1 inh, hcDAF12 agonist, ssDAF12 agonist, Wnt act)
O=C(NC(=S)Nc1ccccc1Cl)c1ccco1	esBAF inh 58
Cc1ccccc1NC(=O)c1cc(=O)c2ccccc2o1	none (no result: Wnt act)
N#C/C(=C\c1ccccc1O)C(=O)Nc1cccnc1	Wnt act 36
CCCOc1ccc(C(=O)NCC2OCCc3ccccc32)cc1OC (stereo not given)	none (no result: esBAF inh, Wnt act)
FC(F)(F)Oc1ccccc1-c1nnc(-c2cccc(C(F)(F)F)c2)o1	none
COc1ccc(NC(=O)C2C3C=CC(C3)C2C(=O)O)cc1 (stereo not given)	none (no result: esBAF inh)
COc1cccc(-c2ccc3c(c2)[C@@H]2[C@@H](CCN2S(=O)(=O)c2cccc(OC)c2)[C@H](CO)N3)c1	none (no result: hgDAF12 agonist, DAX1 inh, hcDAF12 agonist, ssDAF12 agonist, Wnt act)
C[C@H](NC(=O)C[C@H]1CC[C@@H](NC(=O)C2CCC2)[C@H](CO)O1)c1ccccc1	none (no result: hgDAF12 agonist, DAX1 inh, hcDAF12 agonist, ssDAF12 agonist, Wnt act)
O=C(CCc1ccccc1)Nc1ccc(N2CCCCC2)cc1	esBAF inh 50 (no result: Wnt act)
Fc1cccc(Cl)c1Cc1noc(/C=C/c2ccccc2)n1	esBAF inh 43
O=c1[nH][nH]c(=O)c2c(NS(=O)(=O)c3ccccc3)cccc12	esBAF inh 46
CCOC(=O)c1sc(NC(=O)c2cccnc2)nc1C	hcDAF12 agonist 5.9
Nc1c(C(=O)Nc2ccccc2)sc2ncc([N+](=O)[O-])cc12	none (no result: esBAF inh)
Cc1cc(Cl)ccc1NC(=S)Nc1ccccn1	none (no result: esBAF inh)
COc1ccc2cc(C#N)c(SCC(=O)N3CCCC3)nc2c1	none
CC(C)(C)n1cnc2cc(NCc3cccs3)ccc21	esBAF inh 52
Cc1ccc(-c2csc(N/N=C/c3ccco3)n2)c(C)c1	esBAF inh 69 (no result: Wnt act)
CCOc1ccc(-c2cc(C(=O)O)c3ccccc3n2)cc1	hgDAF12 agonist 11 (no result: Wnt act)
COc1ccc(CNC(=O)N(C)C[C@H]2OCc3ccccc3-c3ccccc3C(=O)N([C@H](C)CO)C[C@H]2C)cc1	none (no result: hgDAF12 agonist, DAX1 inh, hcDAF12 agonist, ssDAF12 agonist, Wnt act)
O=C(Nc1ccccc1)c1ccc(-c2ccccc2C(F)(F)F)o1	esBAF inh 52
O=C1Nc2cccnc2Sc2ccccc21	none (no result: Wnt act)
C[C@@H]1CN([C@H](C)CO)C(=O)c2cc(C3=CCCC3)cnc2O[C@@H]1CN(C)Cc1cccnc1	none (no result: hgDAF12 agonist, DAX1 inh, hcDAF12 agonist, ssDAF12 agonist, Wnt act)
Cc1ccc(C)c(NC2CCCCC2NS(=O)(=O)c2ccccc2)c1 (stereo not given)	DAX1 inh 4.2
C/C=C/c1ccc2c(c1)O[C@H](CN(C)C(=O)Nc1ccc(C(F)(F)F)cc1)[C@H](C)CN([C@H](C)CO)S2(=O)=O	none (no result: hgDAF12 agonist, DAX1 inh, hcDAF12 agonist, ssDAF12 agonist, Wnt act)
CC(=O)N[C@H]1CC[C@H](CC(=O)NCc2ccc(Cl)cc2)O[C@H]1CO	none (no result: hgDAF12 agonist, DAX1 inh, hcDAF12 agonist, ssDAF12 agonist, Wnt act)
COc1ccc2[nH]c3c(=O)n(CCc4ccccc4)cnc3c2c1	Wnt act 37 (no result: esBAF inh)
O=C(Nc1ccccc1)c1ccc(-c2ccc(Br)cc2)o1	Wnt act 33
COc1ccc(C(=O)/C=C/c2ccc(OC)cc2OC)c(O)c1	esBAF inh 88
Cc1ccccc1NC(=O)Cc1c[nH]c2ccccc12	ssDAF12 agonist 1.0
O=C(N/N=C/c1ccc(F)cc1)c1ccc(OCc2ccccc2)cc1	none
O=C(COC(=O)c1cccs1)c1ccc2ccccc2c1	esBAF inh 42, Wnt act 32
O=C(CN1CCC(NC(=O)C2CC2)CC1)Nc1cccc(F)c1	ssDAF12 agonist 0.9
CCCC#Cc1cnc2c(c1)C(=O)N([C@H](C)CO)C[C@H](C)[C@H](CN(C)C(=O)Nc1ccccc1OC)O2	none (no result: hgDAF12 agonist, DAX1 inh, hcDAF12 agonist, ssDAF12 agonist, Wnt act)
CN1CCN(c2nc(-c3ccc(C(C)(C)C)cc3)nc3ccccc23)CC1	hcDAF12 agonist 6.2
O=C(Cc1cccc2ccccc12)Nc1nc2ccccc2[nH]1	none (no result: esBAF inh, Wnt act)
CC1=NN(C(N)=S)C(=O)C1N=Nc1ccc(C)c(Br)c1 (stereo not given)	hcDAF12 agonist 6.1
O=C(C[C@@H]1CC[C@H](NC(=O)C2CC2)[C@@H](CO)O1)NCc1ccccc1Cl	none (no result: hgDAF12 agonist, DAX1 inh, hcDAF12 agonist, ssDAF12 agonist, Wnt act)
Cc1cc(NC(=O)c2cc(C)on2)no1	none (no result: Wnt act)
O=C(CC1CCCC1)Nc1ccc2c(c1)CCC2	hgDAF12 agonist 12, esBAF inh 84
O=S(=O)(c1ccc(OCc2nc3ccccc3s2)c(Cl)c1)N1CCOCC1	esBAF inh 86 (no result: Wnt act)
CC(C)C(=O)Nc1ccc2c(c1)C(=O)N(C)[C@@H]1CC[C@H](CC(=O)Nc3ccccc3)O[C@H]1CO2	none (no result: hgDAF12 agonist, DAX1 inh, hcDAF12 agonist, ssDAF12 agonist, Wnt act)
COc1ccc(C2=NN(C(=O)CN3CCOCC3)C(c3nc4ccccc4[nH]3)C2)cc1 (stereo not given)	esBAF inh 59, Wnt act inconclusive
C[C@H]1CN([C@@H](C)CO)C(=O)c2cccc(NC(=O)C3CC3)c2O[C@@H]1CN(C)Cc1ccc(Cl)c(Cl)c1	none (no result: hgDAF12 agonist, DAX1 inh, hcDAF12 agonist, ssDAF12 agonist, Wnt act)
O=C(Nc1ccccn1)C12CC3CC(C1)CC(C(=O)Nc1ccccn1)(C3)C2	none (no result: esBAF inh)
C[C@@H]1CN([C@@H](C)CO)C(=O)c2cc(NC(=O)Nc3cccc4ccccc34)ccc2O[C@@H]1CN(C)S(=O)(=O)c1cn(C)cn1	none (no result: hgDAF12 agonist, DAX1 inh, hcDAF12 agonist, ssDAF12 agonist, Wnt act)
O=C(NCCc1c[nH]c2ccccc12)c1cnc2n(c1=O)CCS2	none

Source: PubChem
